Laboratory results from article PMC7862700, “An all-to-all approach to the identification of sequence-specific readers for epigenetic DNA modifications on cytosine”.

How the values were obtained:
Assay in all cases: DAPPL (digital affinity profiling via proximity ligation, sequencing); 10 mM Tris-HCl pH 7.5, 50 mM NaCl, 1 mM DTT, 4% glycerol, room temperature, 30 min; GST-TFs on glutathione beads, 16-mer random dsDNA library, 0.1% formaldehyde crosslink after washing; high values mean tight binding
FEV = target: T1, FEV (Homo sapiens, UniProt Q99581 1-238); details: protein: recombinant; tags: N-terminal GST; dsDNA, one strand shown
T1 sequence: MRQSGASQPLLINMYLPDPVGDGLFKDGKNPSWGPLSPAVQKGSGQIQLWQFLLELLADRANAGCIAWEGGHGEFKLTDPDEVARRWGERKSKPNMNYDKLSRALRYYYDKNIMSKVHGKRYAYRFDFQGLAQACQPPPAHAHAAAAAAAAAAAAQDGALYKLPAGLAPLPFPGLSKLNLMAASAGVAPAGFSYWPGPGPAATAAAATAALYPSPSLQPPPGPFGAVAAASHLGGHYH
Procedure, shortened: (§1)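 Binding signal is each hexamer's read frequency for a factor divided by its frequency in the tag-only sample. The factors were GST-fused human transcription factors from yeast, captured on glutathione beads, DNA-barcoded and pooled with that sample. Pools were incubated with 200 nmole of a random double-stranded 16-mer DNA library in Tris/NaCl/DTT/glycerol buffer at room temperature for 30 min, then washed, crosslinked with 0.1% formaldehyde, proximity-ligated with BsaI/T4 ligase (1 h, 37 °C), PCR-amplified and sequenced on an Illumina NextSeq500.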

ETV5 = ETV5 (Homo sapiens, UniProt P41161 1-510); details: protein: recombinant; tags: N-terminal GST; dsDNA, one strand shown
Procedure, shortened: as §1

HSF1 = HSF1 (Homo sapiens, UniProt Q00613 1-529); details: protein: recombinant; tags: N-terminal GST; chain copies: 3; dsDNA, one strand shown
Procedure, shortened: as §1

SPIC = target: T2, SPIC (Homo sapiens, UniProt Q8N5J4 1-248); details: protein: recombinant; tags: N-terminal GST; dsDNA, one strand shown
T2 sequence: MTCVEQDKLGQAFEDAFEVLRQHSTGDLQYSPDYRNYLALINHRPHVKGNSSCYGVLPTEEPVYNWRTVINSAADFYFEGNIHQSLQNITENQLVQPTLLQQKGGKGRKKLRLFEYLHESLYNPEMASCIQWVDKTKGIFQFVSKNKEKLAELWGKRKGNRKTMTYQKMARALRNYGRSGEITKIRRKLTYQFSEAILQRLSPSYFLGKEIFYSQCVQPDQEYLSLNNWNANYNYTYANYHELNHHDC
Procedure, shortened: as §1

ELF4 = ELF4 (Homo sapiens, UniProt Q99607 1-663); details: protein: recombinant; tags: N-terminal GST; dsDNA, one strand shown
Procedure, shortened: as §1

ELK4 = target: T3, ELK4 (Homo sapiens, UniProt P28324-2 1-405); details: protein: recombinant; tags: N-terminal GST; dsDNA, one strand shown
T3 sequence: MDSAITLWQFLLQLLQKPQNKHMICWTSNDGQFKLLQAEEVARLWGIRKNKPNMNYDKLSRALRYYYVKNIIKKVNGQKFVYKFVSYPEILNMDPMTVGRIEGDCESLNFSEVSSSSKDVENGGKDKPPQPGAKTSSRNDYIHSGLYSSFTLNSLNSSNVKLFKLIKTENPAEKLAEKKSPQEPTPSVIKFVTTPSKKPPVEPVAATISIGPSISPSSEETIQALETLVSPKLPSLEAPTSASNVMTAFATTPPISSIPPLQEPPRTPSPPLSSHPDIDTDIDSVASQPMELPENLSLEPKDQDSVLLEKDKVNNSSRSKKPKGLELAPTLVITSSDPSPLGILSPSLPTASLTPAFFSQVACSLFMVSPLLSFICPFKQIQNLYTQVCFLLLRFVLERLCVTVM
Procedure, shortened: as §1

ETV2 = target: T4, ETV2 (Homo sapiens, UniProt O00321 1-342); details: protein: recombinant; tags: N-terminal GST; dsDNA, one strand shown
T4 sequence: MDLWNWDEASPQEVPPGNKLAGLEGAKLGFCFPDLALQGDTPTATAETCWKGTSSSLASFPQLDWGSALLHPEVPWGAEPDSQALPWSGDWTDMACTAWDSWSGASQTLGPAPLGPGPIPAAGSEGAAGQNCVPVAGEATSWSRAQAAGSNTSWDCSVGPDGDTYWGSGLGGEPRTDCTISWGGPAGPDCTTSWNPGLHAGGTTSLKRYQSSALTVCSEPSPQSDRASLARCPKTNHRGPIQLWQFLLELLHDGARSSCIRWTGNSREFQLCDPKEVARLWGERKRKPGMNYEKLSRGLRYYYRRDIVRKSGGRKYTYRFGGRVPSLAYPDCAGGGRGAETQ
Procedure, shortened: as §1

ELF3 = target: T5, ELF3 (Homo sapiens, UniProt P78545 1-371); details: protein: recombinant; tags: N-terminal GST; dsDNA, one strand shown
T5 sequence: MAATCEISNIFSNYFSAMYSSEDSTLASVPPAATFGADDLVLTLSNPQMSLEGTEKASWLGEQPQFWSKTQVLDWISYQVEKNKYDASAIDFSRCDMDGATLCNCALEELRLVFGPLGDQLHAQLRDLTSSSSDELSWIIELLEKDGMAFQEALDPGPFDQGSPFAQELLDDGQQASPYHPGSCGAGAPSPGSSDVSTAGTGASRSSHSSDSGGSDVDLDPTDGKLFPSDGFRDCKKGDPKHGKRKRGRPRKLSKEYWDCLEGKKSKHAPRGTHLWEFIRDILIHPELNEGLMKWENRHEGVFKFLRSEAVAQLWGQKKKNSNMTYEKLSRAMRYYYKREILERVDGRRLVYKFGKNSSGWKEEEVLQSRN
Procedure, shortened: as §1

CRX = CRX (Homo sapiens, UniProt O43186 1-299); details: protein: recombinant; tags: N-terminal GST; dsDNA, one strand shown
Procedure, shortened: as §1

ETV1 = ETV1 (Homo sapiens, UniProt P50549 1-477); details: protein: recombinant; tags: N-terminal GST; dsDNA, one strand shown
Procedure, shortened: as §1

ERF = target: T6, ERF (Homo sapiens, UniProt P50548 1-548); details: protein: recombinant; tags: N-terminal GST; dsDNA, one strand shown
T6 sequence: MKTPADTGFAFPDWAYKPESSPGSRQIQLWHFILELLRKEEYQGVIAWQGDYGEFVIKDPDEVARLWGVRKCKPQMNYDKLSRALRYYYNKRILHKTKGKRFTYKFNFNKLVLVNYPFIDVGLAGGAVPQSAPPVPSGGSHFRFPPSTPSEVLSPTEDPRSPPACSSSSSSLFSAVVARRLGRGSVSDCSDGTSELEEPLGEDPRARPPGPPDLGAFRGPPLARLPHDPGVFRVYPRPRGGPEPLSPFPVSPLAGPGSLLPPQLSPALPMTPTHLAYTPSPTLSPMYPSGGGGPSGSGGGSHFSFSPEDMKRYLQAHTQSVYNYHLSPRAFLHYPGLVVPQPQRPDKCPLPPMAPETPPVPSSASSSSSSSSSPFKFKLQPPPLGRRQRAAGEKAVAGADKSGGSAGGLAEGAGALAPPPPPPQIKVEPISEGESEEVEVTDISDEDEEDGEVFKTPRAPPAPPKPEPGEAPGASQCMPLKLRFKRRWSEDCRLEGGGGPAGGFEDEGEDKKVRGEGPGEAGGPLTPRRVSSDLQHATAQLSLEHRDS
Procedure, shortened: as §1

ETV3L = target: T7, ETV3L (Homo sapiens, UniProt Q6ZN32 1-361); details: protein: recombinant; tags: N-terminal GST; dsDNA, one strand shown
T7 sequence: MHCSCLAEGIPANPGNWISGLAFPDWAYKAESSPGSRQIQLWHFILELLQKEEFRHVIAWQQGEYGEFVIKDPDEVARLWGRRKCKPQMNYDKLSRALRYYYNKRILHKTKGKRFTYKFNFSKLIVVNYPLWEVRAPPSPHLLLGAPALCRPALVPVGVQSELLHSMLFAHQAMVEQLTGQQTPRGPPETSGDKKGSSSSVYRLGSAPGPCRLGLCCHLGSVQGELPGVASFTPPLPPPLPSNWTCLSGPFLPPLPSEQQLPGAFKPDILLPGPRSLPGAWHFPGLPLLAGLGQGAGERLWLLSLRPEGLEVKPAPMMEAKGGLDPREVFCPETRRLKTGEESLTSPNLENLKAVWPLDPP
Procedure, shortened: as §1

ETS2 = target: T8, ETS2 (Homo sapiens, UniProt P15036 1-469); details: protein: recombinant; tags: N-terminal GST; dsDNA, one strand shown
T8 sequence: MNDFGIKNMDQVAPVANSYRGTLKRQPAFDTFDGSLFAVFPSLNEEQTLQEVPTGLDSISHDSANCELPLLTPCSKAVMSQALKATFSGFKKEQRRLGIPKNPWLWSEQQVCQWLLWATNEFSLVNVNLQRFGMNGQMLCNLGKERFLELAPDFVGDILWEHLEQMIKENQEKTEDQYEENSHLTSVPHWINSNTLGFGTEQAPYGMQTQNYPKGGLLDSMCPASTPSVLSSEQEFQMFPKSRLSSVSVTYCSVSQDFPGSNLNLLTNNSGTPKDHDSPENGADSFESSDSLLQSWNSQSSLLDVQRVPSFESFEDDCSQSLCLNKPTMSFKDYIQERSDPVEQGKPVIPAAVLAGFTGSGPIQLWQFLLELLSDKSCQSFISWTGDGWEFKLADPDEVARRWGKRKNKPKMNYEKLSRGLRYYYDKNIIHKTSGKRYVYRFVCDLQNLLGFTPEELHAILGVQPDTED
Procedure, shortened: as §1

SPDEF = target: T9, SPDEF (Homo sapiens, UniProt O95238 1-335); details: protein: recombinant; tags: N-terminal GST; dsDNA, one strand shown
T9 sequence: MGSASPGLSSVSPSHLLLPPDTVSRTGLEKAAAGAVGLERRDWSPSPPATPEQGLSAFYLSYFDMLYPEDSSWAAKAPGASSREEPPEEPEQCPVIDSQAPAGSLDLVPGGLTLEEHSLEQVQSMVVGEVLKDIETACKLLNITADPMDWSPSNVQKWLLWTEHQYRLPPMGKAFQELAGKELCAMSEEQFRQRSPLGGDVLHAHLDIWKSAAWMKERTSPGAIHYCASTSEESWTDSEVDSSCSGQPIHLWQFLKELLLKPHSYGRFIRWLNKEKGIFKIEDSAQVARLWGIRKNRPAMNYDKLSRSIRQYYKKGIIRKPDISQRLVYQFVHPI
Procedure, shortened: as §1

ETV7 = target: T10, ETV7 (Homo sapiens, UniProt Q9Y603 1-341); details: protein: recombinant; tags: N-terminal GST; dsDNA, one strand shown
T10 sequence: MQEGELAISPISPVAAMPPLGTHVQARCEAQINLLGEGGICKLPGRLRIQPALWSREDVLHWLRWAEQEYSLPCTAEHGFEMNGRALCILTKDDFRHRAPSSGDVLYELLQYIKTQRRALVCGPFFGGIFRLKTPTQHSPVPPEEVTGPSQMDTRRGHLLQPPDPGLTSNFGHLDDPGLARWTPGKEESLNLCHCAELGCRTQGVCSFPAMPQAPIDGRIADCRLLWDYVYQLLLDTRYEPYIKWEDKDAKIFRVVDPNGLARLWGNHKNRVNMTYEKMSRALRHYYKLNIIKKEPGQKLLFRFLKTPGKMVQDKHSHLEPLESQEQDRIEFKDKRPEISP
Procedure, shortened: as §1

ELF5 = target: T11, ELF5 (Homo sapiens, UniProt Q9UKW6-2 1-255); details: protein: recombinant; tags: N-terminal GST; dsDNA, one strand shown
T11 sequence: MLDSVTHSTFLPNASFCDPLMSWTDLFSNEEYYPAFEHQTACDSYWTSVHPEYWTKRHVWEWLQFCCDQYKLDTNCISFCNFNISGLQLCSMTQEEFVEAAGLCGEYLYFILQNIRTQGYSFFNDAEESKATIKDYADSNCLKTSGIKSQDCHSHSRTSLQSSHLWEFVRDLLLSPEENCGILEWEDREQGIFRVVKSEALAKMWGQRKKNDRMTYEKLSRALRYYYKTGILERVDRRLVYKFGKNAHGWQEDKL
Procedure, shortened: as §1

ETV3 = target: T12, ETV3 (Homo sapiens, UniProt P41162-2 1-143); details: protein: recombinant; tags: N-terminal GST; dsDNA, one strand shown
T12 sequence: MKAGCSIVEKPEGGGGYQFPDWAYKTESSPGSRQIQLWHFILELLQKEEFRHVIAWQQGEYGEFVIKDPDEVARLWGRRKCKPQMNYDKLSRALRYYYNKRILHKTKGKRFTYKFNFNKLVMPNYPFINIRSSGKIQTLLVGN
Procedure, shortened: as §1

ETV6 = ETV6 (Homo sapiens, UniProt P41212 1-452); details: protein: recombinant; tags: N-terminal GST; dsDNA, one strand shown
Procedure, shortened: as §1

ELF4, sequence (Q99607 whole entry): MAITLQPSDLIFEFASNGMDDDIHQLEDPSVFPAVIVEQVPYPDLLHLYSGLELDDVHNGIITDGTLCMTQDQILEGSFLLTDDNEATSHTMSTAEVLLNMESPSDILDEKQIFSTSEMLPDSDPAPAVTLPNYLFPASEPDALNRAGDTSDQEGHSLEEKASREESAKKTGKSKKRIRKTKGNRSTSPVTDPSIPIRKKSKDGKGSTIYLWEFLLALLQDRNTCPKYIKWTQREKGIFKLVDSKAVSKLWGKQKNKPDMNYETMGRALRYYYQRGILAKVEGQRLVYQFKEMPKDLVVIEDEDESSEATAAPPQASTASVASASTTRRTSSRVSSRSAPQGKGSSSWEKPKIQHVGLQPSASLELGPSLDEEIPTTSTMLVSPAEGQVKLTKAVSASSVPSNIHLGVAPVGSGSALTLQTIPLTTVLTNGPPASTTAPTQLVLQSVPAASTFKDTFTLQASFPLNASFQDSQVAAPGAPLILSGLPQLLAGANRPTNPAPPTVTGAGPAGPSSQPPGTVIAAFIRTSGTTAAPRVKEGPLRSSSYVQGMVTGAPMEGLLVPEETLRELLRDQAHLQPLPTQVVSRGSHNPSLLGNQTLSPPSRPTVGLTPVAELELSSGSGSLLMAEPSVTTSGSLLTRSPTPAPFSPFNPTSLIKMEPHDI
ETV1, sequence (P50549 whole entry): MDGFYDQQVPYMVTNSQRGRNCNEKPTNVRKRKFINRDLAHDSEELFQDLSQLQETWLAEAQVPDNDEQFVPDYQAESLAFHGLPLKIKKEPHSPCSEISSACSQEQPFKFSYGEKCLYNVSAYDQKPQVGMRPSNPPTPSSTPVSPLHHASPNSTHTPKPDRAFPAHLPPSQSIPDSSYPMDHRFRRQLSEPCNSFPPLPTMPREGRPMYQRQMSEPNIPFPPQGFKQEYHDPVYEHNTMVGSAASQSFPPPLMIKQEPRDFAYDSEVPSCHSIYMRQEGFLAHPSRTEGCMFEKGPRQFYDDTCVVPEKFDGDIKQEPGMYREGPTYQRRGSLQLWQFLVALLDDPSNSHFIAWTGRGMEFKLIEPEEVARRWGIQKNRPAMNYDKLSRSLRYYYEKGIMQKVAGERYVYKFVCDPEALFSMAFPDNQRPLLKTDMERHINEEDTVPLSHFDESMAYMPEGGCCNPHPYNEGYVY
CRX, sequence (O43186 whole entry): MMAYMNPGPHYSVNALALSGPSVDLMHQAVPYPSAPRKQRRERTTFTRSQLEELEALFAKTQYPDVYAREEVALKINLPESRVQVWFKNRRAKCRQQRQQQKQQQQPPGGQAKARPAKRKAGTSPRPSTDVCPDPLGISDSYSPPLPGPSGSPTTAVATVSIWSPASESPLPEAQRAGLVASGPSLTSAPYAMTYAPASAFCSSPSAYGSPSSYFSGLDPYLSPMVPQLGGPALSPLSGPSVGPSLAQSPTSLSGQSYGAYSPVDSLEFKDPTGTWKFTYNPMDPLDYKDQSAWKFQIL
ETV6, sequence (P41212 whole entry): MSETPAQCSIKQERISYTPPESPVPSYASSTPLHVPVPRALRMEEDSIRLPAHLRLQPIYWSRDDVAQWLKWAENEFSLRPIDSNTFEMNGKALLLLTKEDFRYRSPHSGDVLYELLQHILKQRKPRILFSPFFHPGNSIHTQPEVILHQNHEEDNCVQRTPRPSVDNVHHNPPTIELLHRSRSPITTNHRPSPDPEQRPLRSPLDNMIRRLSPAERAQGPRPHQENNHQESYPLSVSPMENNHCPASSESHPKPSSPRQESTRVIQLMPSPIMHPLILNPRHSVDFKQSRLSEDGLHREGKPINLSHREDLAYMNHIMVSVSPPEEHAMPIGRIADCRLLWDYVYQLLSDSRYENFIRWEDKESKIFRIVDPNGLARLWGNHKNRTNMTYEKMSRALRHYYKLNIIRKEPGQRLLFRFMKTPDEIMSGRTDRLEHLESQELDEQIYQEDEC
HSF1, sequence (Q00613 whole entry): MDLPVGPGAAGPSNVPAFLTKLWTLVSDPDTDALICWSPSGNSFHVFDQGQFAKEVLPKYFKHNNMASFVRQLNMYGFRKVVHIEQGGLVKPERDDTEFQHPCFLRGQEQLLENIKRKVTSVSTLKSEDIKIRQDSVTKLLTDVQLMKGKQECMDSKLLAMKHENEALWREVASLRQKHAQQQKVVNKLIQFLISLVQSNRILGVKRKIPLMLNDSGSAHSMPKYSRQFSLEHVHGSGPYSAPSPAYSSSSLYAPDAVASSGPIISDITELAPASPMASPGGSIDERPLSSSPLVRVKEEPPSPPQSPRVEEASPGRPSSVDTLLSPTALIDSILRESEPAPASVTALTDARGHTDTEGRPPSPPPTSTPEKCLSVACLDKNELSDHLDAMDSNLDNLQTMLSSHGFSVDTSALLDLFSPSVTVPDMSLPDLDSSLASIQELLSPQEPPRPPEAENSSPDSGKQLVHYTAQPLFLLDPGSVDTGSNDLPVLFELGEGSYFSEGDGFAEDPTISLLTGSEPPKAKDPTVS
ETV5, sequence (P41161 whole entry): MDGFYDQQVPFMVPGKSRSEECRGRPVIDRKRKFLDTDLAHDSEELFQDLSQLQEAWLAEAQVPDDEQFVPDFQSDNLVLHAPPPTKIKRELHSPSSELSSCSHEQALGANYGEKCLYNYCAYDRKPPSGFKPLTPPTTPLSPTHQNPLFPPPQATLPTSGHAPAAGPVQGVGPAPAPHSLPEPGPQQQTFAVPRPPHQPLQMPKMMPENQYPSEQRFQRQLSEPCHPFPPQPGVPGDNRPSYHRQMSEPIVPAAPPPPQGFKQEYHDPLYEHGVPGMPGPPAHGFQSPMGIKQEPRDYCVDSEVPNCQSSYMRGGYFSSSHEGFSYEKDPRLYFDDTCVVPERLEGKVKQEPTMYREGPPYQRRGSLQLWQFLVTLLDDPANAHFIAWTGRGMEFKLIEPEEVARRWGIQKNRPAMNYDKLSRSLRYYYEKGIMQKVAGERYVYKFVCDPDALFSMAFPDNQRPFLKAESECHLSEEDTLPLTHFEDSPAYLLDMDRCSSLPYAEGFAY

CTCTAG
binding signal (FEV): 1.25 fold enrichment (6-mer frequency, TF over GST control) | binding signal (ETV5): 1.3 fold enrichment (6-mer frequency, TF over GST control) | binding signal (HSF1): 2.39 fold enrichment (6-mer frequency, TF over GST control) | binding signal (SPIC): 1.37 fold enrichment (6-mer frequency, TF over GST control) | binding signal (ELF4): 1.32 fold enrichment (6-mer frequency, TF over GST control) | binding signal (ELK4): 1.31 fold enrichment (6-mer frequency, TF over GST control) | binding signal (ETV2): 1.12 fold enrichment (6-mer frequency, TF over GST control) | binding signal (ELF3): 1.1 fold enrichment (6-mer frequency, TF over GST control) | binding signal (CRX): 1.46 fold enrichment (6-mer frequency, TF over GST control) | binding signal (ETV1): 1.16 fold enrichment (6-mer frequency, TF over GST control) | binding signal (ERF): 1.31 fold enrichment (6-mer frequency, TF over GST control) | binding signal (ETV3L): 1.28 fold enrichment (6-mer frequency, TF over GST control) | binding signal (ETS2): 1.26 fold enrichment (6-mer frequency, TF over GST control) | binding signal (SPDEF): 1.24 fold enrichment (6-mer frequency, TF over GST control) | binding signal (ETV7): 1.27 fold enrichment (6-mer frequency, TF over GST control) | binding signal (ELF5): 1.22 fold enrichment (6-mer frequency, TF over GST control) | binding signal (ETV3): 1.4 fold enrichment (6-mer frequency, TF over GST control) | binding signal (ETV6): 1.34 fold enrichment (6-mer frequency, TF over GST control)
